This is an account of results in ChEMBL document CHEMBL3988442, “University of Dundee, Small-Polar-MMV Screening Library” (2021).

SMILES strings stand for the structures. Among all 48,000 compounds or so, about 13,000 (27%) showed an effect of 50% or more. Some of the results follow.

This assay relates to Wolbachia pipientis. The assay can be described thus: Anti-Wolbachia Cell-Based Screen. Particulars: 5 µM. The assay is classed as functional. Details: scale not given: in the data most compounds retested in dose-response had high values.
`CC(C)c1nc(-c2cc(C(=O)N3CCN(C)CC3)c3ccccn23)cs1.O=C(O)C(F)(F)F`: the “Percent Effect” value came out at -39.55%.

Regarding `O=C(c1ccoc1)N1CCn2nc(CN3CCSCC3)cc2C1`, the “Percent Effect” value came out at -1.758%.

As for `CC(Cn1cccn1)NC(=O)NCc1cccnc1OC1CCCC1` (stereo unspecified), the “Percent Effect” value is on record as 11.91%.

In the case of `Cc1ccc(C(F)(F)F)cc1C(=O)N[C@H]1CN(CCO)C[C@@H]1C1CC1`, the “Percent Effect” value is listed as 7.552%.

For the compound `O=C(CC1CCCCC1)NC1CCCc2nc(N3CCOCC3)ncc21` (stereo unspecified), the “Percent Effect” value is on record as 100.9%.

In the case of `CCOC[C@@H]1CCC[C@]12CN(S(=O)(=O)c1cn(C)cn1)CCO2`, the “Percent Effect” value is reported as 118.4%.

`CCCSc1ncc(-c2nccn2CCO)cn1`: the “Percent Effect” value was -55.57%.

As to `N#Cc1nccnc1N1CCC(OCCCc2ccccc2)C1` (stereo unspecified), the “Percent Effect” value stood at 1.367%.

As to `CNS(=O)(=O)c1ccc(CNC(=O)c2c(C)oc(C)c2C)cc1`, the “Percent Effect” value worked out at 84.51%.

For the compound `O=C(Cc1cccc2cccnc12)N1CCCN(c2cccnn2)CC1`, the “Percent Effect” value is -1.609%.

Consider `O=C(CCC1CCN(Cc2ncc[nH]2)CC1)Nc1ccccc1Cl`, for which the “Percent Effect” value was 0.1939%.

As for `Cc1ccc(C(=O)N2CCCC(Cn3cc(C(C)(C)N)nn3)C2)s1` (stereo unspecified), the “Percent Effect” value is given as -58.84%.

With `O=C(NCC1CC1)C1CN(C(=O)c2ccco2)CC12CCOCC2` (stereo unspecified), the “Percent Effect” value is -3.478%.

`CC(C)N(C)Cc1nnc2n1CCCN(C(=O)C1CCCO1)C2` (stereo unspecified): the “Percent Effect” value was found to be -11.05%.

For the compound `CN(CC(=O)NCCc1ccccn1)C(=O)c1cccs1`, the “Percent Effect” value came to 94.6%.

As to `CCNC(=O)Cc1c(C)nc2c(c1C)c(=O)[nH]n2C`, the “Percent Effect” value is on record as -13.5%.

`CCNc1nc2c(s1)C(=O)CN(C(=O)NCCc1ccccc1)C2`: the “Percent Effect” value is on record as -10.47%.

Consider `COc1cc(C)ccc1OCc1nc(C(=O)N2CCCO2)co1`, for which the “Percent Effect” value amounted to -7.138%.

On to `CN(C)C(C(=O)N1CC(Oc2ccccc2F)C1)c1ccc(F)cc1` (stereo unspecified), for which the “Percent Effect” value is recorded as 10.57%.

`CCC(CC)c1cc(C(=O)N2CCCC(n3cncn3)C2)on1` (stereo unspecified): the “Percent Effect” value is -3.018%.

As for `CC(C)c1nc(C(=O)N(C)c2ccc(Br)cn2)cs1`, the “Percent Effect” value was -16%.

As to `NC(=O)CCC1CCCN(Cc2cnc(N3CCCCC3)nc2)C1` (stereo unspecified), the “Percent Effect” value came to 104.2%.

On to `CC(Cn1cncn1)NC(=O)Nc1ccc(F)cc1OCC1CC1` (stereo unspecified), for which the “Percent Effect” value amounted to 4.941%.

As for `CN(C)S(=O)(=O)c1ccc(CN2CCCC2CO)o1` (stereo unspecified), the “Percent Effect” value is listed as -8.26%.

On to `Cc1ccc(NC2COC3(CCN(CC(C)C)CC3)C2)nn1.O=C(O)C(F)(F)F` (stereo unspecified), for which the “Percent Effect” value was determined as -1.394%.

For the compound `Cc1cc(CNC(=O)c2ccno2)c(C)o1`, the “Percent Effect” value came out at 94.7%.

On to `CCN1CCC(NC(=O)Cn2cc(C)c3ccccc32)CC1`, for which the “Percent Effect” value is recorded as -38.76%.

As to `CCCSCC(=O)N1C[C@@H]2CC[C@H](C1)N(Cc1ccccn1)C2=O`, the “Percent Effect” value is reported as 6.181%.

For `CC(C)N1CCO[C@@H]2CN(C(=O)Cc3cccs3)CC[C@@H]2C1.O=C(O)C(F)(F)F`, the “Percent Effect” value stood at 111.3%.

As to `CNC(=O)C1(c2cnccn2)CCCN1C(=O)c1ccccc1OC` (stereo unspecified), the “Percent Effect” value is given as 2.763%.

On to `CO[C@H]1C[C@@H]2CN(C(=O)c3n[nH]c4c3CCCC4)C[C@@H]2C1`, for which the “Percent Effect” value is recorded as 95.28%.

On to `COc1cccc(S(=O)(=O)N2C[C@H](OC)[C@]3(CCCO3)C2)c1`, for which the “Percent Effect” value turned out to be 151.5%.

With `Cn1cc(N2CC3(CCN(CC4CC4)C3)CC2=O)cn1.O=C(O)C(F)(F)F` (stereo unspecified), the “Percent Effect” value is listed as 3.9%.

In the case of `Cc1ccoc1C(=O)N1CCO[C@H]2[C@H](OCC3CCOCC3)CC[C@@H]21`, the “Percent Effect” value is recorded as -7.099%.

As to `COc1cccc(-c2cccc(CN3C[C@@H]4CC[C@H](C3)N(C)C4=O)c2)c1`, the “Percent Effect” value was 5.514%.

Regarding `COCc1ncc(-c2nccn2CCn2cnnc2)cn1`, the “Percent Effect” value was found to be 95.42%.

On to `CCc1ccc(C(=O)O)cc1S(=O)(=O)Nc1c(C)ccn(C)c1=O`, for which the “Percent Effect” value stood at 6.747%.

Consider `N#Cc1ccc(C(=O)N2CCOC[C@H](Oc3cnccn3)C2)cc1`, for which the “Percent Effect” value is on record as -4.484%.

On to `COCCCC1(CO)CCCN(C(=O)c2cnc(C3CC3)nc2)C1` (stereo unspecified), for which the “Percent Effect” value is given as -3.858%.

On to `NCc1cn(CC2CCCN(C(=O)NCc3ccc(Cl)cc3)C2)nn1` (stereo unspecified), for which the “Percent Effect” value is -34.24%.

On to `COCCOc1ccccc1C(=O)N(C)Cc1ncc(C)c(OC)c1C`, for which the “Percent Effect” value was found to be -3.129%.

`CC(C#N)(NC(=O)Cn1cc(I)cn1)C1CC1` (stereo unspecified): the “Percent Effect” value is on record as 6.618%.

For the compound `CC(C)N(C)Cc1ncn2c1CN(S(=O)(=O)c1cccs1)CCC2.O=C(O)C(F)(F)F`, the “Percent Effect” value was 2.779%.

For `CC(C)OCc1nn(C)c2c1CCN(CC1CC1)C2.O=C(O)C(F)(F)F`, the “Percent Effect” value stood at 103.7%.

For the compound `Cc1ccc(CN2CCC3(CCCN(S(C)(=O)=O)C3)C2)o1` (stereo unspecified), the “Percent Effect” value came out at -14.58%.

In the case of `Cc1ncc(CN(C)CC2CCCN2c2cccnn2)s1` (stereo unspecified), the “Percent Effect” value is 0.5019%.
